Compounds without any hit were thinned out: in the full panel of roughly 83,000, 20% have a hit.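 The test compound was applied at a single concentration to cells in 96-well plates for 48 hours, and percent growth was recorded.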 Calls of active or inactive are those of the source. The calls were made as follows: active = growth percent below 10; inactive = the rest.
Experiments:
Test in all cases: NCI-60 one-dose screen, 48 h (100 = growth as untreated, 0 = no growth, -100 = all killed)
Details in all cases: 10 µM
K-562 leukemia = system: K-562 leukemia
MALME-3M melanoma = system: MALME-3M melanoma
MDA-MB-231 breast = system: MDA-MB-231 breast
RXF 393 renal = system: RXF 393 renal
SF-295 CNS = system: SF-295 CNS
SF-539 CNS = system: SF-539 CNS
UACC-257 melanoma = system: UACC-257 melanoma
M14 melanoma = system: M14 melanoma
HT29 colon = system: HT29 colon
SNB-75 CNS = system: SNB-75 CNS
SNB-19 CNS = system: SNB-19 CNS
PC-3 prostate = system: PC-3 prostate
SK-MEL-5 melanoma = system: SK-MEL-5 melanoma
UACC-62 melanoma = system: UACC-62 melanoma
LOX IMVI melanoma = system: LOX IMVI melanoma
SK-MEL-28 melanoma = system: SK-MEL-28 melanoma
SK-MEL-2 melanoma = system: SK-MEL-2 melanoma
SF-268 CNS = system: SF-268 CNS
HCT-15 colon = system: HCT-15 colon
U251 CNS = system: U251 CNS

Measured: growth

Oc1[nH]c2cc(Cl)ccc2c1/C=c1/ccc2c(c1)N=C(c1cc(F)cc(F)c1)N=2
active: RXF 393 renal 1.45% | SF-539 CNS 3.76% | M14 melanoma -9.94% | HT29 colon 3.28% | SNB-75 CNS -21.5%
inactive: K-562 leukemia 10.3% | MALME-3M melanoma 51.4% | MDA-MB-231 breast 66.7% | SF-295 CNS 13.5% | UACC-257 melanoma 55.6% | SNB-19 CNS 64.5% | PC-3 prostate 13% | SK-MEL-5 melanoma 15.5% | UACC-62 melanoma 36.4% | LOX IMVI melanoma 37.7% | SK-MEL-28 melanoma 40.1% | SK-MEL-2 melanoma 20.4%

O=C1/C(=C\c2cn(C(=O)c3ccc(Cl)cc3)c3ccccc23)c2ccccc2N1C(=O)c1ccc(Cl)cc1
inactive: K-562 leukemia 83.9% | MALME-3M melanoma 126% | MDA-MB-231 breast 81.2% | RXF 393 renal 83.3% | SF-268 CNS 77.6% | SF-295 CNS 102% | SF-539 CNS 67.3% | M14 melanoma 79.2% | HCT-15 colon 65.8% | HT29 colon 70.4% | SNB-75 CNS 54.4% | SNB-19 CNS 98.2% | U251 CNS 74.2% | PC-3 prostate 65.7% | SK-MEL-5 melanoma 74.9% | UACC-62 melanoma 88.9% | LOX IMVI melanoma 67.2% | SK-MEL-28 melanoma 103% | SK-MEL-2 melanoma 49.8%

CC12O[C@H](C[C@@H](O)[C@H]1O)n1c3ccccc3c3c4c(c5c6ccccc6n2c5c31)C(=O)N(CCCN)C4=O
active: LOX IMVI melanoma 1.96%
inactive: K-562 leukemia 15.5% | MALME-3M melanoma 33.4% | MDA-MB-231 breast 41.1% | RXF 393 renal 26.4% | SF-268 CNS 36.5% | SF-295 CNS 51% | SF-539 CNS 39.1% | M14 melanoma 37.1% | HCT-15 colon 96.4% | HT29 colon 11.3% | SNB-75 CNS 49.8% | SNB-19 CNS 26.9% | U251 CNS 14.8% | PC-3 prostate 34% | SK-MEL-5 melanoma 40.6% | UACC-62 melanoma 47.8% | SK-MEL-28 melanoma 92.1% | SK-MEL-2 melanoma 50.3%

COc1ccc2nc3cc(Cl)ccc3c(NCCNCC(C)O)c2c1 (stereo not drawn)
active: K-562 leukemia 2.47% | HT29 colon -37.7% | U251 CNS -8.32%
inactive: MALME-3M melanoma 44.4% | MDA-MB-231 breast 34.3% | SF-268 CNS 36% | SF-295 CNS 35.1% | SF-539 CNS 26.2% | UACC-257 melanoma 30.2% | M14 melanoma 43.3% | HCT-15 colon 19.4% | SNB-75 CNS 63.7% | SNB-19 CNS 34% | PC-3 prostate 28.1% | SK-MEL-5 melanoma 81% | UACC-62 melanoma 54.1% | LOX IMVI melanoma 14.5% | SK-MEL-28 melanoma 54.7% | SK-MEL-2 melanoma 31.1%

COc1ccc(-c2nc3sccn3c2-c2nc3c([nH]2)C(=O)c2ccccc2C3=O)cc1
inactive: K-562 leukemia 84.8% | MALME-3M melanoma 151% | MDA-MB-231 breast 96.1% | RXF 393 renal 98.2% | SF-295 CNS 87.2% | SF-539 CNS 98% | UACC-257 melanoma 89.2% | M14 melanoma 130% | HCT-15 colon 87.8% | HT29 colon 96.2% | SNB-75 CNS 81.7% | PC-3 prostate 73.7% | SK-MEL-5 melanoma 89% | UACC-62 melanoma 82.2% | LOX IMVI melanoma 90.7% | SK-MEL-28 melanoma 89.6% | SK-MEL-2 melanoma 101%

COc1ccc(-c2nc3ncccn3c2-c2nnc(-c3ccc(F)cc3)o2)cc1
inactive: K-562 leukemia 87.7% | MALME-3M melanoma 122% | MDA-MB-231 breast 88.9% | RXF 393 renal 111% | SF-295 CNS 97.1% | SF-539 CNS 94.5% | UACC-257 melanoma 105% | M14 melanoma 110% | HCT-15 colon 93.8% | HT29 colon 107% | SNB-75 CNS 94.7% | SNB-19 CNS 96.9% | U251 CNS 106% | PC-3 prostate 92.8% | SK-MEL-5 melanoma 91.8% | UACC-62 melanoma 91.1% | LOX IMVI melanoma 87.7% | SK-MEL-28 melanoma 99.5% | SK-MEL-2 melanoma 111%

Cc1ccc(C(=O)Nc2cccc(F)c2)cc1NC(=O)C1(c2ncnc3[nH]ccc23)CC1
inactive: MALME-3M melanoma 35% | MDA-MB-231 breast 54.8% | RXF 393 renal 91.5% | SF-268 CNS 95.2% | SF-295 CNS 89.3% | SF-539 CNS 73% | M14 melanoma 60% | HCT-15 colon 88.8% | HT29 colon 52.5% | SNB-75 CNS 95.8% | SNB-19 CNS 120% | U251 CNS 93.6% | PC-3 prostate 92.2% | SK-MEL-5 melanoma 74.3% | UACC-62 melanoma 54.5% | LOX IMVI melanoma 42.1% | SK-MEL-28 melanoma 83.3% | SK-MEL-2 melanoma 14.5%
active: K-562 leukemia 6.39%

Cc1cc(N(CCCNc2ccnc3cc(Cl)ccc23)Cc2ccc3c(c2)OCO3)nc(N2CCCCC2)n1
active: K-562 leukemia -45.5% | MALME-3M melanoma -81.6% | MDA-MB-231 breast -47.2% | RXF 393 renal -74.5% | SF-268 CNS 3.28% | SF-295 CNS -67.6% | SF-539 CNS -87.7% | M14 melanoma -86% | HCT-15 colon -78.3% | HT29 colon -49.9% | SNB-75 CNS -26.5% | U251 CNS -55% | PC-3 prostate -34.6% | SK-MEL-5 melanoma -95.3% | UACC-62 melanoma -54.7% | LOX IMVI melanoma -89% | SK-MEL-28 melanoma -81.9% | SK-MEL-2 melanoma -67.5%
inactive: SNB-19 CNS 14.9%
